Screening results: PubChem BioAssay, National Center for Advancing Translational Sciences (NCATS)
In the library only some 2.4% were active in any assay of this set; here they are far more common.
D2 antag: antagonizes the human D2 dopamine receptor; AID 485344; P14416; inhibition, % at 10 µM; 340,000 compounds, 2% hits; HEK293 TREx D2 cells, calcium flux, dopamine EC80; in the data active = inhibition above about 30%; inactive = below that, where a call was filed
Target sequence (P14416 whole entry, looked up): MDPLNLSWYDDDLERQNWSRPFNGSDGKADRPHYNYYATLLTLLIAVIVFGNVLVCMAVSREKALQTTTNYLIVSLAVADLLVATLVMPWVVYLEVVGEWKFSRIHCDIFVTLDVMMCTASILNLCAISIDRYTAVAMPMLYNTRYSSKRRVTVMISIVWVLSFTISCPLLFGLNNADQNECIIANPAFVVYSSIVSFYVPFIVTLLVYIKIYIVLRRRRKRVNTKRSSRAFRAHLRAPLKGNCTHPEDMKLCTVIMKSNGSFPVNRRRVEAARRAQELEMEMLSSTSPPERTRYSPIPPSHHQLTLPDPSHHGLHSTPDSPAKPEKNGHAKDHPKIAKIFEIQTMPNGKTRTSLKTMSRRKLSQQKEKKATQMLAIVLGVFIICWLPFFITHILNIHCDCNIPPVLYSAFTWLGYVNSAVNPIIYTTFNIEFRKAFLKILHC
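Read-out: kinetic calcium fluorescence (1 cycle/s) in inducible HEK293 T-REx D2 cells after an EC80 dopamine addition that followed 180 s compound preincubation. Loss of the dopamine response indicates antagonism.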
D2 ag-1: D2 dopamine receptor (human) agonism. P14416. HEK293 T-REx D2 cells, calcium flux agonist mode. activation, % at 2 µM. 340,000 compounds, 0.53% hits;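 active = activation over 3 SD above normal in the single-dose calcium agonist read, cut at about 30% in these data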
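Tetracycline-induced HEK293 Trex cells with D2 receptor force-coupled to calcium signaling, plated overnight at 30 C and loaded with no-wash calcium dye. Calcium flux read kinetically for 180 s after compound addition; responses flag agonists.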
D2 PAM-1: positive allosteric modulators of human D2 dopamine receptor. potentiation, % at 10 µM. P14416. 340,000 compounds, 0.34% hits. HEK293 T-REx D2, calcium flux, EC20 dopamine potentiation;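 active = potentiation over 3 SD above the plate norm, cut at about 30% in these data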
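Potentiation of an EC20 dopamine calcium response is measured in a force-coupled, tetracycline-inducible Hek293 Trex D2 line. Compound-only kinetic reads over 180 s flag agonists before dopamine addition.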
D2 ag-2: agonists of human D2 dopamine receptor (beta-arrestin); P14416; DiscoveRx PathHunter D2 beta-arrestin, luminescence, 90 min; 100% = 57 uM dopamine signal; activation, % (test concentration not listed); 360,000 compounds, 0.084% hits; in the data active = activation above about 40%
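DiscoveRx PathHunter D2 beta-arrestin cells (2,100/well) attached overnight, then compound-stimulated 90 min at 37 C in HBSS/10 mM HEPES/0.1% Tween-20 buffer; beta-galactosidase complementation read by luminescence after 1 h at ambient temperature. Dopamine 57 uM final (EC100) as control.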
D2 PAM-2: positive allosteric modulators of human D2 dopamine receptor; AID 624464; 360,000 compounds, 0.23% hits; DiscoveRx D2 beta-arrestin cells, luminescence, 90 min; 100% = 57 uM dopamine signal; potentiation, % (test concentration not listed); P14416; in the data active = potentiation above about 50%
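PathHunter D2 cells, attached overnight at 37 deg C, received compound in DMSO plus dopamine at EC20 (50 nM final) for 90 min at 37 deg C. Beta-arrestin recruitment was read as luminescence after 1 h with detection reagent at ambient temperature.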
A number is an active result; 0 = inactive; ? = inconclusive; - = not tested or not shown; ! = not active in a repeat.

SMILES	D2 antag	D2 ag-1	D2 PAM-1	D2 ag-2	D2 PAM-2
COc1ccc(Cn2c(=O)c3oc4ccccc4c3n(CC(=O)Nc3c(C)cccc3C)c2=O)cc1	-	-	0	-	-
O=C(/C=C/c1ccc2c(c1)OCO2)Nc1nc(-c2ccccc2)cs1	0	0	0	0	0
CCOC(=O)C1=CN(Cc2ccc(OC)cc2)C=C(C(=O)OCC)C1c1cccs1	42.1	0	0	0	0
CCN(CC)c1cc(C)c2cc(NC(=O)c3ccccc3Cl)ccc2n1	-	0	0	-	-
COc1ccc2c(c1)c1c(c(=O)n(-c3ccccc3C)c(=O)n1CC(N)=O)n2C	-	0	0	-	-
CCN(CC)S(=O)(=O)c1ccc(C(=O)OCn2c(SC)nnc(C)c2=O)cc1	35	0	0	0	0
COc1ccc(S(=O)(=O)N(C)C)cc1NC(=O)CSC(C)C(=O)Nc1cc(C)on1 (configuration not stated)	72	0	0	0	0
CSc1cccc(NC(=O)C2CCN(S(=O)(=O)c3cnc[nH]3)CC2)c1	0	0	0	0	0
CCc1ccccc1NC(=O)NC1CC2CCC(C1)N2Cc1cccs1 (configuration not stated)	55	0	0	0	0
CC1=Nc2ccc(C)cc2/C1=C/c1c(N)n2oc(C)cc2nc1=O	61!	0	0	0	0
Cc1c(C)n(O)c2ccc3nonc3c12	41.1	0	0	0	0
Cc1cc(C)c(NC(=O)CCn2c(=O)c3cccn3c3ccccc32)c(C)c1	-	0	0	-	-
CC(C)(C)N(Cc1ccccc1)C(=O)CSc1nnc(CNc2ccc(F)cc2)o1	31.6	0	0	0	0
Cc1ccc(NC(=O)N2CCCc3ccccc32)cc1C	0	0	0	0	0
COCCn1c(SCC#N)nnc1-c1ccc(OC)cc1	54.6	0	0	0	0
O=C(c1ccsc1)N1CCCC(N2CCN(c3cccc(Cl)c3)CC2)C1 (configuration not stated)	0	0	0	0	0
CCCCCCN(C(=O)CCCCCN1C(=O)NC(c2ccc(-c3ccccc3)cc2)C(C(=O)OCc2ccccc2)=C1C)C(C(=O)NCCCC)c1ccccn1 (configuration not stated)	31	0	0	-	-
CN(C)S(=O)(=O)c1ccc(N2CCCC2)c(C(=O)NNC(=O)COc2ccccc2F)c1	57.0	0	0	0	0
CCOc1ccc(NC(=O)c2ccc3nc(C(C)C)oc3c2)cc1	-	-	0	-	-
CCc1ccc(C(=O)c2cn(CC(=O)Nc3cc(OC)ccc3OC)c3ccc(Cl)cc3c2=O)cc1	-	0	0	-	-
COc1ccc(NC(=O)c2ccccc2N(Cc2ccccc2)S(C)(=O)=O)cc1OC	0	0	37	0	0
CCc1ccccc1N(C(=O)c1snc(C(N)=O)c1N)C(C(=O)NCC1CCCO1)c1ccc(C)o1 (configuration not stated)	33	0	0	0	0
COc1ccc(NC(=S)N2CCN(C(=O)c3ccco3)CC2)cc1	32.3	0	0	0	0
CCCCCCOc1ccc(C2C(=O)N(C3CCCCC3)CC(=O)N2CCC)cc1 (configuration not stated)	-	0	0	-	-
O=C(CCC(=O)Nc1ccc(Br)cc1)N/N=C/c1ccccc1F	0	0	0	0	0
SMILES	D2 antag	D2 ag-1	D2 PAM-1	D2 ag-2	D2 PAM-2
CCOc1cccc(N2CCN(CCNC(=O)Nc3ccc(C)cc3)CC2)c1C	43.9	0	0	0	0
CC(CNC(=O)Cn1c(-c2cccs2)cc2ccccc21)c1ccccc1 (configuration not stated)	-	0	0	-	-
CC(=O)Nc1ccc(S(=O)(=O)Nc2ccccc2C(=O)N2CCCCC2)cc1	0	0	31	0	0
CCOc1ccccc1C(=O)Nc1cccc(-c2nc3ccccc3s2)c1	-	0	0	-	-
CCOC(=O)C1CCN(C2CCN(Cc3nc(-c4ccccc4)no3)CC2)CC1	0	0	0	0	0
O=C(Nc1cc(=O)c2ccccc2o1)N1CCOCC1	0	0	31	0	0
COc1ccc(NC(=O)C2=CC(c3ccc(C)cc3)=NS(=O)(=O)N2C)cc1OC	0	0	0	0	0
COc1ccc(NC(=O)NCCN2CCN(c3cccc(Cl)c3)CC2)cc1	36.1	0	0	0	0
CCOc1ccc(CN2CCCC(CO)(Cc3ccc(F)cc3)C2)cc1 (configuration not stated)	68	0	0	0	0
O=C(N/N=C/c1ccc(OC(F)F)cc1)C1=COCCO1	0	0	0	0	0
CCOc1ccc(CCNC(=O)CCc2c(C)nc3c(c(C)nn3-c3ccccc3)c2C)cc1OCC	-	0	0	-	-
O=[N+]([O-])c1ccccc1NC1CCN(Cc2ccccc2)CC1	39.2	0	0	0	0
CC(=O)N1CCN(c2ccc(NCc3ccc(C)cc3)cc2)CC1	0	0	0	0	0
Cc1nn(-c2ccccc2)c2c1N(CCCC(=O)NCc1ccc(OC(C)C)cc1)C(=O)CS2	-	0	0	-	-
COc1ccc(NC(=O)C2CSC3c4ccccc4C(=O)N23)cc1 (configuration not stated)	32	0	0	0	0
COc1cccc(OC)c1OC(=O)C1CC(=O)N(c2ccc3c(c2)OCCO3)C1 (configuration not stated)	-	-	-	0	0
COc1ccc(/C=C/C(=O)Nc2ccccc2)cc1OC	30	0	0	0	0
Cc1ccc(NS(=O)(=O)c2cccc(C(=O)NC3CCN(Cc4ccccc4)CC3)c2)c(C)c1	-	-	-	0	0
CC1CCc2sc(C(=O)NC3CCN(Cc4ccccc4)CC3)cc2C1 (configuration not stated)	83	0	0	0	0
c1c(C2CCCCC2)n[nH]c1CN1CCCCC1	40.1	0	0	0	0
O=C(CN(C(=O)c1csnn1)c1ccccc1F)NCc1ccc2c(c1)OCO2	0	0	0	0	0
CCC(=O)N1CCc2cc(S(=O)(=O)NCCC(=O)N3CCN(c4ccccn4)CC3)ccc21	0	0	39	0	0
COc1ccc(OC)c(C2C(C(=O)Nc3ccc(C)cc3)=C(C)Nc3nnnn32)c1 (configuration not stated)	-	-	0	-	-
OC(COc1ccccc1)CN1CCN(Cc2ccc3c(c2)OCO3)CC1 (configuration not stated)	36	0	0	0	0
COc1ccc(C2N(S(=O)(=O)c3ccc(C)cc3)CCN2S(=O)(=O)c2ccc(C)cc2)cc1	36	0	0	0	0
SMILES	D2 antag	D2 ag-1	D2 PAM-1	D2 ag-2	D2 PAM-2
O=C(Nc1cc(Cl)ccc1Cl)c1cc(S(=O)(=O)N2CCCc3ccccc32)ccc1F	-	-	0	-	-
Cc1ccc(C)c2[nH]c(=O)c(CN(Cc3cccs3)C(=S)NCc3ccco3)cc12	53	0	0	0	0
COc1ccccc1CN1CC(C(=O)NCc2cccc(Cl)c2)CCC1=O (configuration not stated)	36	0	0	0	0
CCOc1ccc(NC(=O)/C=C\C(=O)N(c2ccc(C(C)C)cc2)C(C(=O)NCc2ccco2)c2ccc(F)cc2)cc1 (configuration not stated)	-	-	0	-	-
C=CCN(CC=C)CCOc1ccccc1F	0	0	0	0	0
Fc1c(F)c(F)c(N/N=C/c2c[nH]c3ccccc23)c(F)c1F	0	0	0	?	60.2
CCC(=O)N1c2ccc(S(=O)(=O)CCC(=O)NCCC3=CCCCC3)cc2CC1C (configuration not stated)	30.9	0	0	0	0
